An excerpt weighted towards active compounds, which were near 2.4% of everything screened.
eIF4H inh: inhibitors of RNA binding by human eIF4H; AID 2012; eIF4H fluorescence polarization binding assay; Q15056; 0.94% of 290,000 active; inhibition, % at 35 µM;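 also: calls also rest on retests at 20 µM and on dose response follow-up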
MLLE-PAM2 inh: blocks PAM2 peptide binding to the PABP1 MLLE domain | P11940 | GST-MLLE / FITC-PAM2 fluorescence polarization | inhibition, % at 20 µM | 0.36% of 360,000 active; in the data active = inhibition above about 35%, passing the limit was not always enough;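 also: plate controls were DMSO wells with GST-MLLE for no effect and wells lacking GST-MLLE protein for full effect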
PHOSPHO1 block: PHOSPHO1 (human) inhibition; Q8TCT1; recombinant PHOSPHO1, absorbance phosphatase assay; inhibition, % at 13.3 µM; 1.1% of 290,000 active; in the data active = inhibition above about 60%
Target sequence (Q8TCT1 whole entry, looked up): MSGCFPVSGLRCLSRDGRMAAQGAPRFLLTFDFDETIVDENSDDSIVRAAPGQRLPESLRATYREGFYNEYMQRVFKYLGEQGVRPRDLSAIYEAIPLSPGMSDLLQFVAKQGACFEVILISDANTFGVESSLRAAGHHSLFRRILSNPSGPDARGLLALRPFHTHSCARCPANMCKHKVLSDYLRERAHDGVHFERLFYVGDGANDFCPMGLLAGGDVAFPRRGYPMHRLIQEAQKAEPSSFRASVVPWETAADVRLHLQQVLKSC
Efa HMGR inh: E. faecalis class II HMG-CoA reductase inhibition | purified E. faecalis HMGR, NADPH absorbance 340 nm kinetic | inhibition, % at 10 µM | 0.41% of 190,000 active | AID 1066;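 active = inhibition above a set limit, the median over all tested compounds plus 3 SD, cut at about 9.5% in these data; inconclusive = no clear call, values can overlap the other calls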;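 also: enzyme runs in reverse so mevalonate oxidation gives rising NADPH absorbance; 0% = complete reaction with DMSO and 100% = background rate lacking mevalonate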
PABP FP inh: blocks human PABP binding to poly(A) RNA; P11940; calls only at 35 µM; fluorescence polarization; 1% of 290,000 active;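 also: calls also rest on retests at 20 µM and on dose response follow-up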
Numbers without * were called inactive; i = inactive; ? = inconclusive; / = not tested or not shown; + = active, no number. Unless noted, no rule for the calls is given here.

SMILES	eIF4H inh	MLLE-PAM2 inh	PHOSPHO1 block	Efa HMGR inh	PABP FP inh
O=C(CC12CC3CC(CC(Br)(C3)C1)C2)NC1=NCCS1	-6.7	3.6	8.2	-1.6	i
Cc1c(O)nc(SCC(=O)Nc2ccc3c4c(cccc24)CC3)n(-c2ccc(F)cc2)c1=O	39.2	40.0*	-13.3	4.3	i
Cc1nccc2oc(=O)c(NC(=O)c3ccc(Cl)cc3)cc12	-10.3	0.0	32.6	-0.1	i
Cc1cc(C)c(CN2CCN(C(=O)CC[C@H]3O[C@@H](n4ccc(=O)[nH]c4=O)[C@H](O)[C@@H]3O)CC2)c(C)c1	/	-0.4	/	/	/
Cc1ccc(N2C(=S)N=C(Nc3ccccc3C)C23CCOC(C)(C)C3)cc1 (configuration not stated)	-5.9	-104.2	70.5*	-8.9	i
CC1(C)CC(=O)c2cc(C(=O)N3CCN(CCO)CC3)c(=O)n(-c3ccc(Cl)cc3)c2C1	0.2	0.2	-24.5	11.0*	i
N#C/C(=C\c1ccc(OC(=O)c2ccc(Br)s2)cc1)c1nc2ccccc2[nH]1	27.2	4.1	-13.2	-1.9	i
Cc1nc2sc(C(c3ccco3)N3CCC(C)CC3)c(O)n2n1 (configuration not stated)	-10.6	4.4	-4.7	1.7	i
O=C(c1ccco1)N1CCN(c2c([N+](=O)[O-])nn(-c3cccc(Cl)c3)[n+]2[O-])CC1	-9.4	0.8	11.4	1.1	i
COc1ccc(NC(=O)C(C)Sc2ccccc2)cc1 (configuration not stated)	-9.3	-99.0	62.5*	-3.9	i
Cc1c(C(=O)OC(C)C(C)C[N+](C)(C)C)oc2ccccc12 (configuration not stated)	5.8	-126.3	86.8*	-2.6	i
CC1(C)Nc2ccccc2N(CCC(=O)N2CCOCC2)C1=O	-0.6	11.7	-13.6	-2.6	i
O=C(N/N=C/c1ccc[nH]1)c1cc2ccccc2cc1O	76.1*	-14.9	8.7	/	i
COC(=O)c1cc(C(=O)OC)cc(-n2c(C)cc(C(=O)CC#N)c2C)c1	59.2*	-2.9	-16.2	0.2	+
CC(C)CCNC(=O)C(c1ccc(O)cc1)N(C(=O)C1COc2ccccc2O1)c1cccc(O)c1 (configuration not stated)	-0.5	5.4	64.2*	-9.6	i
CN(Cc1ccccc1)C(=O)c1[nH]cnc1C(=O)N[C@@H](CCCCNC(=O)OC(C)(C)C)C(=O)OC(C)(C)C	84.5*	3.5	13.5	-4.2	+
CCCCN(C(=O)c1cc(-c2ccco2)nc2ccccc12)c1c(N)n(CCCC)c(=O)[nH]c1=O	/	12.4	/	/	/
O=S(=O)(c1ccc(NC(=S)Nc2ccc3c(c2)OCO3)cc1)N1CCOCC1	94.2*	22.2	-7.5	0.3	+
O=C(N/N=C\c1c(O)ccc2ccccc12)c1ccc(S(=O)(=O)N2CCCCC2)cc1	64.5*	-154.8	-1.8	-3.8	+
O=C(Nc1ccccc1)c1ccc2nc(-c3ccco3)c(-c3ccco3)nc2c1	99.9*	3.1	-17.0	0.0	+
CCCCC1(Br)C(=O)N(c2ccccc2)N(c2ccccc2)C1=O	/	-26.5	/	/	/
N#Cc1c(-c2ccccc2Cl)cc(-c2ccccc2)[nH]c1=S	5.9	/	48.4	0.7	i
COC(=O)c1sc(S(=O)(=O)N2CCC(C(=O)O)CC2)c(C(=O)OC)c1C	-4.2	-0.9	11.5	-4.4	i
Cc1ccc(C(=O)c2sc(Nc3ccccc3)c(C#N)c2N)cc1	21.9	6.0	-6.2	3.2	i
C[n+]1ccccc1/C=C/c1c(F)cccc1F	62.8	-106.0	-38.5	/	+
SMILES	eIF4H inh	MLLE-PAM2 inh	PHOSPHO1 block	Efa HMGR inh	PABP FP inh
COCCCNC(=O)/C(C#N)=c1\s/c(=C\c2ccccc2OC(F)F)c(=O)n1CCCOC	54.7*	-8.1	4.4	-2.5	i
Cc1ccc(C(=O)CSc2nsc(C)c2C#N)cc1	-7.2	24.8	45.2	1.6	i
O=C(NC(=S)Nc1ccccc1Br)c1ccc2c(c1)OCO2	-3.5	32.9	22.2	/	i
Cc1ccnc(NS(=O)(=O)c2ccc(NC(=O)c3cc(=O)c4ccccc4o3)cc2)n1	-2.1	1.4	59.4	/	i
CCOc1ccc(CN(C)C(=O)CNC(=O)c2sc3ccccc3c2Cl)cc1	/	-7.3	/	/	/
CC(=O)Nc1ccc(-c2ccnc3c2CC(C)(C(=O)NCc2ccc(N(C)C)cc2)O3)cc1 (configuration not stated)	/	-7.9	/	/	/
COC(=O)c1cc(S(=O)(=O)NCc2ccc(Br)cc2)c[nH]1	-4.4	0.8	33.2	/	i
CSc1ncnc2ncn(C)c12	/	-1.1	/	/	/
COc1ccc(C(=O)C2CCN(CC(=O)Nc3ccc(C)cc3)CC2)cc1	0.7	6.1	32.3	/	i
CCOC(=O)Cn1c(=O)cc(C)c2cccc(C)c21	-5.2	2.6	24.5	-0.6	i
CSc1nc(N)cc(=O)[nH]1	60.9	11.3	23.7	/	+
Cc1nc2ccc(S(=O)(=O)NCC(=O)NCCc3ccc(Cl)cc3)cc2s1	-5.0	11.4	70.0*	/	i
COc1cc2c(c3ccccc13)CCCC2=O	/	9.6	/	/	/
COc1ccccc1Nc1nc(-c2sc(NC(=O)CC(C)C)nc2C)cs1	-2.5	2.1	76.8*	-3.2	i
Oc1ccc(CN2CCCCC2)c2cccnc12	85.2*	15.6	15.0	-5.8	i
O=C1OCCC1Sc1nc2cc(Cl)ccc2n1Cc1ccccc1 (configuration not stated)	0.5	-138.6	88.7*	-6.3	i
COCC(=O)N1CCCC(C(=O)c2ccc(-c3ccccc3)c(F)c2)C1 (configuration not stated)	-1.4	8.3	62.8*	0.4	i
C=CCOc1ccc(Br)cc1CNCCCN1CCOCC1	-2.6	4.3	10.7	1.2	i
S=c1[nH]nc(Nc2ccc(Cl)cc2)s1	1.6	33.1	85.9*	/	i
CC(=O)Nc1ccc(S(=O)(=O)N(C)c2ccc(OCC(=O)NCCc3ccccc3F)cc2)cc1	/	13.4	/	/	/
NCc1cc2c3c(c1)CCCN3CCC2	92.9*	36.5*	11.4	/	+
O=[N+]([O-])c1cc2c(cc1/C=N/n1c(-c3ccccc3)n[nH]c1=S)OCO2	58.6*	-5.4	106.0*	6.5	i
O=C1CC(c2ccc(Cl)cc2)CC(=O)C1CS(=O)(=O)c1ccccc1 (configuration not stated)	-3.6	30.5	24.1	-2.0	i
c1ccc(Cc2nn3c(-c4ccncc4)nnc3s2)cc1	3.6	37.8*	33.9	0.6	i
CCOC(=O)/C(=N\Nc1ccccc1)P(=O)(c1ccccc1)c1ccccc1	-0.8	-11.9	6.2	/	i
COc1cccc(-n2c(COc3ccc(C)cc3)nnc2SCC(=O)O)c1	-2.1	-35.0	73.6*	0.9	i
CCN1CCN(C(=S)c2ccc(Cl)cc2)CC1	-6.7	14.2	94.5*	-1.2	i
CC(C)Cn1c(N)c(C(=O)COC(=O)CC23CC4CC(CC(C4)C2)C3)c(=O)n(C)c1=O	-0.8	-14.6	17.9	1.1	i
N#Cc1c(-c2ccccc2)nc(SCC(=O)Nc2nnc(C(F)(F)F)s2)[nH]c1=O	-6.3	-6.1	-7.8	13.0*	i
COc1ccc(-n2c(COc3ccc(C)cc3)nnc2SCc2ccc(C#N)cc2)cc1	-5.5	-108.7	73.4*	0.0	i
